# Measurements published in the supplement of paper PMC7530171.
# ± gives the standard deviation.
# Tested on: THP-1 macrophages infected with Mycobacterium tuberculosis H37Rv
# Experiment: intracellular M.tb growth inhibition relative to DMSO (0) and 4 uM bedaquiline (100); higher = stronger inhibition of intracellular bacterial growth
# Settings: 10 µM; 4 days
# Procedure: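 OICR kinase inhibitor library screened in duplicate at 10 uM against THP-1 macrophages (PMA-differentiated) infected with M. tuberculosis H37Rv-pTEC27 (tdTomato RFP), 4 days at 37 C. Rows with complete host cell loss (placeholder inhibition 0, cell loss 100) were removed.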
row,Compound,intracellular M.tb growth inhibition [%]
1,S=C(NCc1ccc2c(c1)OCO2)N1CCN(c2ncnc3c2oc2ccccc23)CC1,-35.5 ± 71
2,O=C1c2ccc(O)c(O)c2C(=O)c2c(O)ccc(O)c21 [Quinalizarin],-115 ± 210
3,COCC(=O)NC/C=C/c1ccc2ncnc(Nc3ccc(Oc4ccc(C)nc4)c(C)c3)c2c1,5.71 ± 95
4,O=C(C=Cc1ccccc1)NC(NC(=S)Nc1ccc(Cl)cc1)C(Cl)(Cl)Cl (stereo not given),12.9 ± 18
5,N#C/C(=C\c1ccc(O)c(O)c1)C(=O)NCc1ccccc1,9.47 ± 28
6,CN(C)Cc1cccc(N=C(c2ccccc2)c2c(O)[nH]c3cc(C(=O)N(C)C)ccc23)c1,-213 ± 320
7,Nc1ccc(-c2cccc3c(=O)cc(N4CCOCC4)oc23)cc1,-49 ± 35
8,NC(=O)c1ccc2[nH]ccc2c1,10.6 ± 2.2
9,COc1cc2ncn(-c3cc(OCc4ccccc4C(F)(F)F)c(C(N)=O)s3)c2cc1OC,38.7 ± 14
10,Cc1nc2sccn2c(=O)c1CCN1CCC(=C(c2ccccc2)c2ccc(F)cc2)CC1,58.1 ± 4.4
11,COc1cc(Nc2c(C#N)cnc3cc(OCCCN4CCN(C)CC4)c(OC)cc23)c(Cl)cc1Cl [Bosutinib],109 ± 1.8
12,O=C(Nc1cc(C(F)(F)F)cc(C(F)(F)F)c1)c1cc(Cl)ccc1O,64.7 ± 16
13,COc1nccc(-c2c(-c3ccc(F)cc3)ncn2C2CCC(O)CC2)n1 (stereo not given),1.01 ± 15
14,CCCOc1ccc(/C=C2/SC(=O)NC2=O)cc1 [PIM1/2 Kinase Inhibitor VI],24.9 ± 13
15,Cn1cncc1[C@@](N)(c1ccc(Cl)cc1)c1ccc2c(c1)c(-c1cccc(Cl)c1)cc(=O)n2C [Tipifarnib],3.85 ± 56
